Common to all, as to assay: peptide microarray binding signal (635 nm), min-max normalized on array (fraction of array maximum); higher = stronger binding
Assay [1] has as its target T1, HaloTag-ATRX ADD domain (163-292).
T1 chain: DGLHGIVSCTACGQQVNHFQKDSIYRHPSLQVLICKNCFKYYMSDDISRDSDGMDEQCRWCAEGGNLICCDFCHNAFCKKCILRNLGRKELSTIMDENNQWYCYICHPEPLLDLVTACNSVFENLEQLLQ
The gist of the method:
(§1)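 Within each library, mean intensities of triplicate spots were min-max scaled to give the binding signal. The spots were histone 13-mer peptide–cellulose conjugates on nitrocellulose with a Cy3 tracer, blocked overnight at 4°C. They were then probed for 1 h at 4°C using biotin-labelled HaloTag reader fusions (10 nM to 1 μM) with streptavidin-Alexa Fluor 647 or rabbit histone antibodies (1:10,000 to 1:2,000) with anti-rabbit Alexa 647, and scanned at 635 nm for signal and 532 nm for misprints on an Axon GenePix 4000B.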

The target of assay [2] is HaloTag-ING2 PHD (mouse Ing2 200-280). The gist of the method: as §1
In assay [3] the target is anti-H3K4me3 antibody ab8580. The gist of the method:
as §1

Assay [4] deals with anti-H3K9me3 antibody ab8898. The procedure, abridged:
as §1

[5] abbreviates: peptide region: H4 38-50, binder concentration: 1:2,000 dilution.
Setting [6] is: peptide region: H4 38-50, binder concentration: 1:10,000 dilution.
[7] abbreviates: peptide region: H4 16-28, peptide modifications: H4R23me1, binder concentration: 1:2,000 dilution.
Setting [8] is: peptide region: H4 16-28, peptide modifications: H4R19me2a H4K20me3, binder concentration: 1:2,000 dilution.
The mark [9] stands for this setting: peptide region: H4 16-28, peptide modifications: H4R19me2a H4K20me3, binder concentration: 1:10,000 dilution.
Setting [10] is: peptide region: H4 16-28, peptide modifications: H4R19me1 H4K20ac, binder concentration: 1:2,000 dilution.
The mark [11] stands for this setting: peptide region: H4 16-28, peptide modifications: H4R19me1 H4K20ac, binder concentration: 1:10,000 dilution.
Setting [12] is: peptide region: H4 16-28, peptide modifications: H4R19me2a H4K20me1, binder concentration: 1:2,000 dilution.
Setting [13] is: peptide region: H4 16-28, peptide modifications: H4R19me2a H4K20me1, binder concentration: 1:10,000 dilution.

± gives the standard deviation.

On to ARRGGVKRISGLI [H4 38-50 A R R G G V K R I S G L I], for which the “peptide microarray binding signal” value is 0.00398 ± 0.00022 in assay [1] (peptide region: H4 38-50, binder concentration: 50 nM); 0.00614 ± 6.4e-05 in assay [1] (peptide region: H4 38-50, binder concentration: 500 nM); 0.003641 ± 3.4e-05 in assay [2] (peptide region: H4 38-50, binder concentration: 10 nM); 0.0105 ± 0.00039 in assay [2] (peptide region: H4 38-50, binder concentration: 100 nM); 0.000434 ± 8.7e-06 in assay [3] (setting [5]); 0.000913 in assay [3] (setting [6]). Besides, the “peptide microarray binding signal” value was 0.000151 ± 1.6e-06 in assay [4] (setting [5]) and 0.000634 ± 1.2e-05 in assay [4] (setting [6]).

For the molecule KRHRKVLRDNIQG [H4 16-28 K R H R K V L Rme D N I Q G], the “peptide microarray binding signal” value in assay [1] (peptide region: H4 16-28, peptide modifications: H4R23me1, binder concentration: 500 nM) stood at 0.000143 ± 4.6e-06; in assay [2] (peptide region: H4 16-28, peptide modifications: H4R23me1, binder concentration: 100 nM) it was 0.000354 ± 4.1e-06; in assay [3] (setting [7]), 0.000132 ± 1.5e-06; in assay [4] (setting [7]), 1.51e-05 ± 1.7e-07.

Consider KRHRKVLRDNIQG [H4 16-28 K R H Rme2a Kme3 V L R D N I Q G], for which the “peptide microarray binding signal” value in assay [1] (peptide region: H4 16-28, peptide modifications: H4R19me2a H4K20me3, binder concentration: 50 nM) came out at 0.0152 ± 0.00067; in assay [1] (peptide region: H4 16-28, peptide modifications: H4R19me2a H4K20me3, binder concentration: 500 nM), 0.0166 ± 0.00049; in assay [2] (peptide region: H4 16-28, peptide modifications: H4R19me2a H4K20me3, binder concentration: 10 nM), 0.0209 ± 0.00068; in assay [2] (peptide region: H4 16-28, peptide modifications: H4R19me2a H4K20me3, binder concentration: 100 nM) it was 0.0392 ± 0.009; in assay [3] (setting [8]), 0.0145 ± 0.0019; in assay [3] (setting [9]), 0.00981 ± 0.00045. For the same molecule, the “peptide microarray binding signal” value was found to be 0.0143 ± 0.0024 in assay [4] (setting [8]) and 0.0104 ± 0.00022 in assay [4] (setting [9]).

For the molecule KRHRKVLRDNIQG [H4 16-28 K R H Rme Kac V L R D N I Q G], the “peptide microarray binding signal” value was 0.00448 ± 0.00018 in assay [1] (peptide region: H4 16-28, peptide modifications: H4R19me1 H4K20ac, binder concentration: 50 nM); 0.00967 ± 0.0016 in assay [1] (peptide region: H4 16-28, peptide modifications: H4R19me1 H4K20ac, binder concentration: 500 nM); 0.00627 ± 0.00047 in assay [2] (peptide region: H4 16-28, peptide modifications: H4R19me1 H4K20ac, binder concentration: 10 nM); 0.00609 ± 0.00066 in assay [2] (peptide region: H4 16-28, peptide modifications: H4R19me1 H4K20ac, binder concentration: 100 nM); 0.00468 ± 0.0037 in assay [3] (setting [10]); 0.00137 ± 1.3e-05 in assay [3] (setting [11]). Moreover, the “peptide microarray binding signal” value in assay [4] (setting [10]) was determined as 0.000287 ± 2.9e-06; in assay [4] (setting [11]) it was 0.001557 ± 1.5e-05.

Consider KRHRKVLRDNIQG [H4 16-28 K R H Rme2a Kme V L R D N I Q G], for which the “peptide microarray binding signal” value came to 0.00382 ± 5.3e-05 in assay [1] (peptide region: H4 16-28, peptide modifications: H4R19me2a H4K20me1, binder concentration: 50 nM); 0.008 ± 0.00032 in assay [1] (peptide region: H4 16-28, peptide modifications: H4R19me2a H4K20me1, binder concentration: 500 nM); 0.00782 ± 0.00021 in assay [2] (peptide region: H4 16-28, peptide modifications: H4R19me2a H4K20me1, binder concentration: 10 nM); 0.0127 ± 0.0032 in assay [2] (peptide region: H4 16-28, peptide modifications: H4R19me2a H4K20me1, binder concentration: 100 nM); 0.0308 ± 0.032 in assay [3] (setting [12]); 0.00188 ± 8.8e-05 in assay [3] (setting [13]). Moreover, the entries for the “peptide microarray binding signal” value in assay [4] (setting [12]) and in assay [4] (setting [13]) were 0.000966 ± 4.1e-05 and 0.0015 ± 4.4e-05, respectively.

Source of the values: the supplement of paper PMC4022240.
